Inconclusive results are not listed. Calls of active or inactive are those of the source. Unless noted, calls come from the whole dose curve; as a rule, active = well fitted curve in the direction sought with a large enough effect; inconclusive = small, poorly fitted or top-dose-only effect, or another doubt; inactive = no such curve, though single readings can be large; an effect the other way counts as inactive or inconclusive.
Legend:
[1] = target: Lysosomal acid glucosylceramidase (Homo sapiens) (UniProt P04062); experiment: Glucocerebrosidase-p2 (AID 348; in the data active = potency below about 10 µM; note: potency is the fitted concentration of half-maximal effect); conditions: purified GBA, blue fluorogenic substrate, 40 min
Lysosomal acid glucosylceramidase (Homo sapiens), sequence (P04062 whole entry, looked up): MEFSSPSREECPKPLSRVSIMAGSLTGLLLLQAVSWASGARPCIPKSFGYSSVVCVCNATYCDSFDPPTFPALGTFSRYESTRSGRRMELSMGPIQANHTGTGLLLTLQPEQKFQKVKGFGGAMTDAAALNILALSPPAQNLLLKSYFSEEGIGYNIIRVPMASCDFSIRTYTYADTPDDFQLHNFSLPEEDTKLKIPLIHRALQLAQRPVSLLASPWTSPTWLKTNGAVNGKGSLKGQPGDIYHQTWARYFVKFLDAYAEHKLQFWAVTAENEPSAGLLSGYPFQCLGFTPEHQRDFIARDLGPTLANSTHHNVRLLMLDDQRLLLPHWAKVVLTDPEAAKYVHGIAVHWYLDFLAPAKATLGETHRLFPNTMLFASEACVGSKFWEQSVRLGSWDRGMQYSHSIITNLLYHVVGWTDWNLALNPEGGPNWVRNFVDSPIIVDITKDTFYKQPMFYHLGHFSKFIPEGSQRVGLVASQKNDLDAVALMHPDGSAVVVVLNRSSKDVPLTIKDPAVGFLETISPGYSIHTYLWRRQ
Outline: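 Normal human glucocerebrosidase (0.2 nM) with blue fluorogenic substrate (80 uM final) in citrate/phosphate pH 5.9 with 10mM sodium taurocholate, 0.01% tween-20; 40 min RT, NaOH/glycine stop; fluorescence Ex 365/Em 440; AC50 from a titration from 0.6 nM upwards.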

[2] = target: Cytochrome P450 1A2 (Homo sapiens) (UniProt P05177); experiment: p450-cyp1a2 (AID 410; calls by dose curve; note: potency is the fitted concentration of half-maximal effect); conditions: recombinant CYP1A2, luciferin-ME demethylation, luminescence; series mostly up to 57 µM
Cytochrome P450 1A2 (Homo sapiens), sequence (P05177 whole entry, looked up): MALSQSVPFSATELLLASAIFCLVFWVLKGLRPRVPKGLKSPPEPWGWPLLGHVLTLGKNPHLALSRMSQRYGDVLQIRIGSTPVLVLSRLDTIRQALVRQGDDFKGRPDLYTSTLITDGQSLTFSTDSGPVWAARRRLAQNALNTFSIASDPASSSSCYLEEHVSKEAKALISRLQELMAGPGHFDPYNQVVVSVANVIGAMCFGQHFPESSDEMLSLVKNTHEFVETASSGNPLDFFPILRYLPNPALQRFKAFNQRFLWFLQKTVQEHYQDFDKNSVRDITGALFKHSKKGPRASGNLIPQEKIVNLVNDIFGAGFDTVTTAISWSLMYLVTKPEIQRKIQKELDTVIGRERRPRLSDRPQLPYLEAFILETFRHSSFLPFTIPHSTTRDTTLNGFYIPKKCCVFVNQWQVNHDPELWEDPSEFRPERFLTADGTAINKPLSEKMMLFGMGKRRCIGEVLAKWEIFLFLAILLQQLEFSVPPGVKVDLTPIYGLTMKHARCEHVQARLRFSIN
Outline: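 Luminescent demethylation readout: Luciferin-ME (100uM, equal to Km) turned over by 20nM CYP1A2 for 60 min at room temperature after NADPH regeneration addition, following 10 min compound preincubation. Normalization used 57 uM furafylline as full inhibition.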

[3] = NFAT Signaling Pathway (AID 444; active = well fitted curve in either direction with a large enough effect, not every such curve was filed as active;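 note: carbachol stimulus at about its EC50 of 1 µM final; % is set by controls: 0 for no effect and ±100 for the full control effect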); conditions: Jurkat NFAT-bla M1, carbachol, beta-lactamase ratio, 5 h; at 7.69 µM (top of the series) unless noted
Outline: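 Jurkat cells with NFAT-driven β-lactamase reporter and co-expressed M1 receptor, stimulated with carbachol (final 1 uM, ~EC50), compound titration, 5 h at 37 °C. CCF4 loaded 1 h at RT; 460/530 nm ratio gave %activity and AC50.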

[4] = Stat Signaling Pathway (AID 446; active = well fitted curve in either direction with a large enough effect, not every such curve was filed as active;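 note: ME-180 cervical cancer cells given 40 pM IL-6 alongside compound; SIE-controlled beta-lactamase reporter measured as 460/530 nm FRET emission ratio; % is set by controls: 0 for no effect and ±100 for the full control effect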); conditions: ME-180 SIE beta-lactamase reporter, IL-6 stimulated, 5 h; at 7.69 µM (top of the series) unless noted
Outline: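 FRET read-out (405 nm excitation, 460/530 nm emission) of a beta-lactamase reporter under a STAT-inducible element in ME-180 cervical carcinoma cells. Cells with compound receive 40 pM IL-6 for 5 h. Values are normalised to AC90 stimulation and AC90 JAK-inhibitor controls.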

[5] = target: Glucocorticoid receptor (Homo sapiens) (UniProt P04150); experiment: GR-GFP Redistribution (AID 450;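 active = compounds whose dose series gives a full or clear partial fitted curve of increased nuclear translocation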; note: potency is the fitted concentration of half-maximal effect); conditions: U2OS GR-GFP nuclear translocation, laser cytometry, 2 h
Glucocorticoid receptor (Homo sapiens), sequence (P04150 whole entry, looked up, the tested form may be a part): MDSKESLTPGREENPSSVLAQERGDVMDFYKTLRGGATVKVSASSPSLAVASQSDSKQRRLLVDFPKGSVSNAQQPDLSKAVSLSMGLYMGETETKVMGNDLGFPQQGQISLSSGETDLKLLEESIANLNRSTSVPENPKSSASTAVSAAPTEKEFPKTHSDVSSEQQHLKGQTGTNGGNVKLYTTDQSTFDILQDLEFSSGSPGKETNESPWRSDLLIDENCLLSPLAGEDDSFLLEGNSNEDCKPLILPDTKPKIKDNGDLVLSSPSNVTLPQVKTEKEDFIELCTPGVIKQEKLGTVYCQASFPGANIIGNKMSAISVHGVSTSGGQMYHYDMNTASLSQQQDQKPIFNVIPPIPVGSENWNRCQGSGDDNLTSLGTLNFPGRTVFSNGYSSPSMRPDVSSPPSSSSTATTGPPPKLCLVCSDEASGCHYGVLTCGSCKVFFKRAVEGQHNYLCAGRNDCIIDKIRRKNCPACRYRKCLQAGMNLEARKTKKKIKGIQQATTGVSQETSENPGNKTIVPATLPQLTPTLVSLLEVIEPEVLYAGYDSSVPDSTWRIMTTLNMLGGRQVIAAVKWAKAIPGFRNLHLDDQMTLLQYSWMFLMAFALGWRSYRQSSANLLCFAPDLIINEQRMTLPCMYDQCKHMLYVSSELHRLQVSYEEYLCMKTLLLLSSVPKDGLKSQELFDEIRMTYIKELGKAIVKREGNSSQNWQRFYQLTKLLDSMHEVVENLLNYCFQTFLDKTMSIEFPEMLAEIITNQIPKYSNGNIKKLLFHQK

[6] = target: Glucocorticoid receptor (Homo sapiens) (UniProt P04150); experiment: GR-EFC Redistribution (AID 451; calls by dose curve; note: potency is the fitted concentration of half-maximal effect); conditions: CHO-K1 GR-EFC translocation, beta-gal luminescence, 2 h
Outline: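 CHO-K1 cells expressing nuclear EA and GR-ED fragments of b-gal; compounds titrated up to 46 uM final, 2 h at 37 C. GR nuclear translocation read as complemented b-gal luminescence after 1 h RT detection.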

[7] = target: Mitogen-activated protein kinase 10 (Mus musculus) (UniProt Q61831); experiment: JNK3 AlphaScreen Assay (AID 530; active = well fitted curve in either direction with a large enough effect, not every such curve was filed as active;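 note: kinase came from lysate of stimulated human HepG2 cells; signal reports phosphorylation of biotinylated GST-cJun 1-79 at Ser73 with 10 µM ATP; % is set by controls: 0 for no effect and ±100 for the full control effect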); conditions: JNK3 lysate, c-Jun phosphorylation; series mostly up to 57.1 µM
Outline: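 Activity was read by AlphaScreen after JNK3-containing HepG2 lysate (cytokine pre-activated) phosphorylated biotinylated GST-cJun with 10 uM ATP at room temperature. Phospho-Ser73 cJun antibody with Protein-A acceptor beads provided detection.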

[8] = target: Cytochrome P450 3A4 (Homo sapiens) (UniProt P08684); experiment: qHTS Assay for Inhibitors and Substrates of Cytochrome P450 3A4 (AID 884); conditions: recombinant CYP3A4, Luciferin-PPXE luminescence; series mostly up to 57.1 µM; note: potency is the fitted concentration of half-maximal effect; nearly all actives have a fitted effect of over 50% in size
Cytochrome P450 3A4 (Homo sapiens), sequence (P08684 whole entry, looked up): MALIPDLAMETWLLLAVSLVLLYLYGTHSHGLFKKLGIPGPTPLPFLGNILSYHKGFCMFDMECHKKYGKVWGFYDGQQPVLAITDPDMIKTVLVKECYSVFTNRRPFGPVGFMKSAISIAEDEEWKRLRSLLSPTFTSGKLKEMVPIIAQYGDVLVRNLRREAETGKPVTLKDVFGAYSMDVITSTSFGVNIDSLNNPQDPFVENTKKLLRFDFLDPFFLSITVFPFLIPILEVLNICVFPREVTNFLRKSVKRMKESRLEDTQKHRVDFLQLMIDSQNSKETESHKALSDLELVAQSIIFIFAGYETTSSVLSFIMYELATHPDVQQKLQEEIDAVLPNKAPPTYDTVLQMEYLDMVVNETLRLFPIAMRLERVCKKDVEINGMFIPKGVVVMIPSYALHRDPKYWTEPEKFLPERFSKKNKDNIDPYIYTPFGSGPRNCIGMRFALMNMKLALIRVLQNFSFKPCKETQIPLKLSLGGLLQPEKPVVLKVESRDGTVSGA
Outline: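 Luminescent readout of luciferin produced by CYP3A4 (20 nM) dealkylation of Luciferin-PPXE, 25 uM (its KM). NADPH-driven reaction ran 60 min at RT after 10 min compound preincubation; data scaled to 57 uM ketoconazole as 100% inhibition.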

[9] = target: Cytochrome P450 3A4 (Homo sapiens) (UniProt P08684); experiment: qHTS Assay for Activators of Cytochrome P450 3A4 (AID 885); conditions: recombinant CYP3A4, Luciferin-PPXE luminescence, 60 min; series mostly up to 57.1 µM; note: nearly all actives have a fitted effect of over 65% in size
Outline: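 Luminescent readout of luciferin formed from 25 uM Luciferin-PPXE (KM level) by 20 nM CYP3A4 in 200 mM KPO4, with 60 min NADPH-driven reaction at room temperature after 10 min compound exposure. Ketoconazole (57 uM) defined 100% inhibition.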

[10] = target: Cytochrome P450 2C19 (Homo sapiens) (UniProt P33261); experiment: qHTS Assay for Inhibitors and Substrates of Cytochrome P450 2C19 (AID 899); conditions: recombinant CYP2C19, luciferin-H EGE luminescence; series mostly up to 57.1 µM; note: potency is the fitted concentration of half-maximal effect; nearly all actives have a fitted effect of over 60% in size
Cytochrome P450 2C19 (Homo sapiens), sequence (P33261 whole entry, looked up): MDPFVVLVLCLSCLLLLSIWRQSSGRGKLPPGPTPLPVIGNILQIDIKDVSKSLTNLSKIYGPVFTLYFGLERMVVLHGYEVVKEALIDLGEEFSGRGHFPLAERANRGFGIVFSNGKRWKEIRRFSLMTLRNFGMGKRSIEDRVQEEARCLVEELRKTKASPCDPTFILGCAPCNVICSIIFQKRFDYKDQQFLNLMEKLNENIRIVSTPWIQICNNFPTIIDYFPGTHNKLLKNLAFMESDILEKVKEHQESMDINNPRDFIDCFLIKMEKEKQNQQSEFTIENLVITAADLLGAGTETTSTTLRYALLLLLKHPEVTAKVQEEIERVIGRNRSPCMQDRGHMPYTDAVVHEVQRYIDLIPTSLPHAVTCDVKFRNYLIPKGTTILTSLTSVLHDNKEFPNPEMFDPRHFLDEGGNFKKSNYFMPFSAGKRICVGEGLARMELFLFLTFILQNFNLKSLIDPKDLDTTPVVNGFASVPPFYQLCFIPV
Outline: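 5 nM human CYP2C19 with 10uM Luciferin-H EGE (at KM) in 50mM KPO4, compound preincubated 10 min at 37C, then NADPH regeneration for 60 min at 37C. Luciferin read by luminescence after detection reagent; normalized to 57uM ketoconazole as full inhibition.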

[11] = target: Dual specificity protein kinase CLK4 (Homo sapiens) (UniProt Q9HAZ1); experiment: qHTS Assay for Inhibitors of CDC-like Kinase 4 (Kinase-Glo Assay) (AID 1770); conditions: recombinant Clk4, Kinase-Glo ATP depletion luminescence; series mostly up to 66.7 µM; note: nearly all actives have a fitted effect of over 65% in size; note: potency is the fitted concentration of half-maximal effect
Dual specificity protein kinase CLK4 (Homo sapiens), sequence (Q9HAZ1 whole entry, looked up): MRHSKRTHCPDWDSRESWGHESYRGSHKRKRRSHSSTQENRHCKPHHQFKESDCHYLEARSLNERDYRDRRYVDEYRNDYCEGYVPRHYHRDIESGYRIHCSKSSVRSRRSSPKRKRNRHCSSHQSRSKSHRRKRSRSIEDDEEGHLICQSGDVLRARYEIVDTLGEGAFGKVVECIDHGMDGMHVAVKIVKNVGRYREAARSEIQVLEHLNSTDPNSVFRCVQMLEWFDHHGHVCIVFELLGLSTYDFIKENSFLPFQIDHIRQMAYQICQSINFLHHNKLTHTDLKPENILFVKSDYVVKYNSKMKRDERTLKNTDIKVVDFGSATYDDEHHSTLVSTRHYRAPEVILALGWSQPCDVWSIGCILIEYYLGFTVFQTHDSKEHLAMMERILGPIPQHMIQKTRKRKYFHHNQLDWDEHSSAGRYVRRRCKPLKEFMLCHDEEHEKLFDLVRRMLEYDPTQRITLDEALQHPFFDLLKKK
Outline: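 Recombinant human Clk4 (25 nM) phosphorylated RS repeat peptide (100 uM) with 1 uM ATP in Tris pH 7.5/MgCl2/EGTA/DTT/Triton buffer for 4.5 h at room temperature. Residual ATP was quantified by Kinase-Glo luciferase luminescence.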

[12] = target: Dual specificity protein kinase CLK4 (Homo sapiens) (UniProt Q9HAZ1); experiment: qHTS Assay for Inhibitors of CDC-like Kinase 4 (ADP-FP Assay) (AID 1795); conditions: Transcreener ADP fluorescence polarization; series mostly up to 50 µM; note: nearly all actives have a fitted effect of over 60% in size; note: potency is the fitted concentration of half-maximal effect
Outline: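 Recombinant human Clk4 (6.25 nM) phosphorylated RS repeat peptide (100 uM) with 1 uM ATP in Tris pH 7.5/MgCl2/EGTA/DTT/Triton buffer for one hour. ADP was quantified by Transcreener competitive fluorescence polarization against an ADP calibration curve.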

[13] = target: Ubiquitin carboxyl-terminal hydrolase 1 (Homo sapiens) (UniProt O94782); experiment: Inhibitors of USP1/UAF1: Pilot qHTS (AID 504865); conditions: purified USP1/UAF1, Ub-rhodamine cleavage fluorescence; series mostly up to 54.9 µM;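 note: rhodamine fluorescence freed from ubiquitin-rhodamine substrate followed over time; top concentration of the series differs between compounds; % is set by controls: 0 for no effect and ±100 for the full control effect; nearly all actives have a fitted effect of over 35% in size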
Ubiquitin carboxyl-terminal hydrolase 1 (Homo sapiens), sequence (O94782 whole entry, looked up): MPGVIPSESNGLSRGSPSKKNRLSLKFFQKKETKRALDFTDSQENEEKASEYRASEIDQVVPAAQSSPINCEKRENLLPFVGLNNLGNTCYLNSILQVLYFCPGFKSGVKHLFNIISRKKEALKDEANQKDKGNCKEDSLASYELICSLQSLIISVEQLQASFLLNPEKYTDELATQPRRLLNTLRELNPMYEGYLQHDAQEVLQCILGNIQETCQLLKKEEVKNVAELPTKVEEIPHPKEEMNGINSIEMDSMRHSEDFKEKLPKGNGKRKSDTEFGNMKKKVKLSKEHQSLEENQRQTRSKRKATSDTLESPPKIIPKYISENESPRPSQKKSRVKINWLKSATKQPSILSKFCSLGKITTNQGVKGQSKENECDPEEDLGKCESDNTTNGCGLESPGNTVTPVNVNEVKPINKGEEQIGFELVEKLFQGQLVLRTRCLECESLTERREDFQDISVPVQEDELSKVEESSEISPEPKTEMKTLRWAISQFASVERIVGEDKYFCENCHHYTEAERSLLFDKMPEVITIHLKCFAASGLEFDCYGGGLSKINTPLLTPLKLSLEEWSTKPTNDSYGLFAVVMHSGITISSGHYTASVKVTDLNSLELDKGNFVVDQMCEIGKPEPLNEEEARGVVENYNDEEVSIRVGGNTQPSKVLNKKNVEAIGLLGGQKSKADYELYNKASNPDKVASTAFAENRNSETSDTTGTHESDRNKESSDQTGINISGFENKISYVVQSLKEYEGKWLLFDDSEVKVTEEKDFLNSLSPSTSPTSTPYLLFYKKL
Outline: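 USP1/UAF1 complex (1nM) preincubated with compound 15 min at room temperature, then Ub-Rho substrate (150nM final) added. Fluorescence read kinetically at 480/540 nm, 6 reads every 60 seconds. Buffer: 50mM HEPES pH 7.8, 0.5mM EDTA, 0.1 mg/ml BSA, 1mM TCEP, 0.01% Tween-20.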

[14] = Primary qHTS for small molecule stabilizers of the endoplasmic reticulum resident proteome: Secreted ER Calcium Modulated Protein (SERCaMP) assay (AID 1508630); conditions: SH-SY5Y GLuc-SERCaMP (Gaussia luciferase released on ER calcium loss) secretion, thapsigargin, luminescence; series mostly up to 38.4 µM; note: % is set by controls: 0 for no effect and ±100 for the full control effect
Outline: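 The SH-SY5Y reporter protocol was run at 3 concentrations up to 38.3 uM (primary) or 11 concentrations (follow-up): 16 h compound, 100 nM thapsigargin for 4 h, then extracellular luciferase luminescence.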

[15] = AP1 Signaling Pathway (AID 357; active = well fitted curve in either direction with a large enough effect, not every such curve was filed as active); conditions: ME-180 AP-1-bla reporter, EGF-induced, beta-lactamase ratio, 5 h; at 7.69 µM (top of the series) unless noted
Outline: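 Titration-series screen for positive or negative modulators of EC50 EGF-induced signaling in ME-180 cells carrying an AP-1-driven beta-lactamase reporter. After 5 hours at 37 degrees Celsius, CCF4 460nm/530nm emission ratio gave %Activity; AC50 values derived.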

[16] = target: 3',5'-cyclic-AMP phosphodiesterase 4B (Homo sapiens) (UniProt Q07343); experiment: qHTS Assay for Inhibitors of PDE-IV (AID 607; active = well fitted activation curve with a large enough effect in the main read-out, with a control signal flat, not every such curve was filed as active; note: % of control where 0% means no effect); conditions: HEK293 ACTOne CNG channel cells, membrane potential fluorescence; series mostly up to 22.9 µM
3',5'-cyclic-AMP phosphodiesterase 4B (Homo sapiens), sequence (Q07343 whole entry, looked up): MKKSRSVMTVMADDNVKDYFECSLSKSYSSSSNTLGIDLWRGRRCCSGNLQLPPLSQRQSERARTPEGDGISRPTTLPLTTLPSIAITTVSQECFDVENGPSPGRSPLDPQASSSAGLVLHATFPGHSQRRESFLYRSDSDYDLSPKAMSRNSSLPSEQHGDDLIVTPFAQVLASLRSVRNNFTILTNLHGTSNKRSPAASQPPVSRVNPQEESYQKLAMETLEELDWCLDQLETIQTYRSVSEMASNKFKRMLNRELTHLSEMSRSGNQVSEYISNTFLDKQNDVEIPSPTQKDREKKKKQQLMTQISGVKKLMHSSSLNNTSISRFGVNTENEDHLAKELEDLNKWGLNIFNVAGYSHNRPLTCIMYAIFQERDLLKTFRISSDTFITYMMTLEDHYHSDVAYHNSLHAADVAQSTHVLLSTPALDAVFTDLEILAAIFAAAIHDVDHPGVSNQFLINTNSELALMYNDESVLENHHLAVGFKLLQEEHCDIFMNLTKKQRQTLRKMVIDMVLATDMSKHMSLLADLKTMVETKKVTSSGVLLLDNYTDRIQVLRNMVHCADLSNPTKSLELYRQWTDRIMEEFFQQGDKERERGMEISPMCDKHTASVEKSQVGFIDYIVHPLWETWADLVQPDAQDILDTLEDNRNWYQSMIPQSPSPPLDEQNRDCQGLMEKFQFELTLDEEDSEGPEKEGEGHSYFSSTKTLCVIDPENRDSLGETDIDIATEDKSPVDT
Outline: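 Cell-based read-out of cAMP via a modified cyclic nucleotide-gated channel and membrane potential dye (535/590 nm) in HEK293 cells expressing PDE4 endogenously. Compounds tested up to 22.9 uM final; 100 uM RO 20-1724 reference.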

[17] = target: Cytochrome P450 2D6 (Homo sapiens) (UniProt P10635); experiment: qHTS Assay for Inhibitors and Substrates of Cytochrome P450 2D6 (AID 891); conditions: recombinant CYP2D6, luciferin-ME EGE luminescence; series mostly up to 57.1 µM; note: potency is the fitted concentration of half-maximal effect; nearly all actives have a fitted effect of over 60% in size
Outline: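 Luminescent read-out of luciferin formed by 5 nM human CYP2D6 demethylating 30 uM Luciferin-ME EGE (Km level) over 60 min at room temperature after NADPH regeneration addition. Data normalized to full inhibition by 1.43 uM quinidine.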

[18] = qHTS Assay for Identification of Small Molecule Agonists for Hypoxia Response Element Signaling Pathway (AID 914; active = well fitted activation curve with a large enough effect in the signal ratio, with a control signal flat, not every such curve was filed as active; the % refers to the signal ratio; note: % of control where 0% means no effect); conditions: ME-180 (cervical carcinoma) HRE-bla reporter, beta-lactamase ratio, CoCl2, 17 h; activation: stronger effect = higher value
Outline: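 Positive modulation of EC50 CoCl2-induced hypoxia response element signaling is measured in ME-180 cells with a beta-lactamase reporter. Compounds are titrated, incubation runs 17 hours, and %Activity derives from the blue/green ratio.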

c1ccc(CNc2ncnc3ccc(-c4ccc5c(c4)OCO5)cc23)cc1
active: Potency [2] 0.2 µM | Potency [8] 2 µM | Potency [10] 3.16 µM | Potency [11] 0.158 µM | Potency [12] 0.0355 µM
inactive: Potency [1] > 11.4 µM | activity change, negative = inhibition [3] -4.08% | activity, negative = inhibition [4] -5.81% | Potency [5] > 46 µM | Potency [6] > 46 µM | Potency [7] | Potency [9] | Potency [13] | outcome [14]

CCNc1ncc2nc(-c3cc(F)cc(F)c3)c(=O)n(CCC#N)c2n1
active: Potency [17] 0.0631 µM | Potency [11] 31.6 µM
inactive: Potency [1] > 11.4 µM | activity change, negative = inhibition [15] 28.7% | activity change, negative = inhibition [3] -24.5% | Potency [5] > 9.22 µM | Potency [6] > 46 µM | Potency [7] | Potency [16] | Potency [13] | outcome [14]

CN(C)c1ncc2nc(-c3ccccc3)c(=O)n(CCC#N)c2n1
active: Potency [2] 1.58 µM
inactive: Potency [1] > 11.4 µM | activity change, negative = inhibition [15] -4.57% | Potency [5] > 9.22 µM | Potency [6] > 46 µM | Potency [7] | Potency [11] | Potency [12] | Potency [13] | outcome [14]

Cc1noc(C)c1-c1nc(NCCN2CCOCC2)c2ccccc2n1
inactive: activity change, negative = inhibition [15] -2.23% | activity, negative = inhibition [4] -0.501% | Potency [5] > 46 µM | Potency [6] > 46 µM | Potency [7] | Potency [16] | Potency [9] | Potency [11] | Potency [12] | Potency [13] | outcome [14]
active: Potency [2] 2.51 µM | Potency [10] 7.94 µM

c1cncc(-c2ccc3ncnc(NCCN4CCOCC4)c3c2)c1
inactive: Potency [1] > 11.4 µM | activity change, negative = inhibition [15] -1.94% | activity change, negative = inhibition [3] 26% | activity, negative = inhibition [4] 2.95% | Potency [5] > 46 µM | Potency [6] > 46 µM | Potency [7] | Potency [16] | Potency [9] | Potency [13] | outcome [14]
active: Potency [2] 1 µM | Potency [11] 15.8 µM

Cc1cnc(CNc2nc(-c3cccc(NS(C)(=O)=O)c3)nc3ccccc23)cn1
inactive: Potency [1] > 11.4 µM | activity change, negative = inhibition [15] -28.3% | activity change, negative = inhibition [3] 19.4% | activity, negative = inhibition [4] -4.54% | Potency [5] > 46 µM | Potency [6] > 46 µM | Potency [7] | Potency [16] | Potency [11] | Potency [12] | Potency [13] | outcome [14]

Cn1c(=O)c(-c2cccc(F)c2)nc2cncnc21
inactive: Potency [1] > 11.4 µM | activity change, negative = inhibition [15] -15.2% | activity change, negative = inhibition [3] 8.36% | activity, negative = inhibition [4] -5.84% | Potency [5] > 9.22 µM | Potency [6] > 46 µM | Potency [7] | Potency [16] | Potency [9] | activation [18] -8.58% | Potency [11] | Potency [12] | Potency [13] | outcome [14]

COc1ccc(-c2nc3cnc(N4CCOCC4)nc3n(Cc3cccc(OC)c3)c2=O)cc1
inactive: Potency [1] > 11.4 µM | activity change, negative = inhibition [15] 18.4% | activity change, negative = inhibition [3] 18.6% | Potency [5] > 9.22 µM | Potency [6] > 46 µM | Potency [7] | Potency [16] | Potency [11] | Potency [12] | Potency [13] | outcome [14]

COCCNc1nc(-c2cccc(NS(C)(=O)=O)c2)nc2ccccc12
inactive: Potency [1] > 11.4 µM | activity change, negative = inhibition [15] -25.4% | activity change, negative = inhibition [3] 22.3% | activity, negative = inhibition [4] -10.1% | Potency [5] > 46 µM | Potency [6] > 46 µM | Potency [7] | outcome [14]
active: Potency [2] 3.16 µM | Potency [11] 11.2 µM | Potency [12] 14.1 µM

CN(C)C(=O)c1ccc(-c2ccc3ncnc(NCc4ccccc4)c3c2)cc1
inactive: Potency [1] > 11.4 µM | activity change, negative = inhibition [3] 13% | activity, negative = inhibition [4] 7.31% | Potency [5] > 46 µM | Potency [6] > 46 µM | Potency [7] | Potency [9] | Potency [11] | Potency [12] | Potency [13] | outcome [14]
active: Potency [2] 15.8 µM

N#Cc1cccc(-c2nc(NCc3cccnc3)c3ccccc3n2)c1
inactive: Potency [1] > 11.4 µM | activity change, negative = inhibition [15] -20.1% | activity change, negative = inhibition [3] 28.2% | activity, negative = inhibition [4] -21.4% | Potency [5] > 46 µM | Potency [6] > 46 µM | Potency [7] | Potency [9] | Potency [11] | Potency [13] | outcome [14]
active: Potency [2] 0.251 µM | Potency [8] 5.01 µM

COc1cccc(-c2nccc(NCc3ccc(OC)cc3OC)n2)c1
inactive: activity change, negative = inhibition [15] -28.1% | activity change, negative = inhibition [3] -2.27% | activity, negative = inhibition [4] -11.4% | Potency [5] > 46 µM | Potency [6] > 46 µM | Potency [7] | Potency [9] | Potency [12] | Potency [13] | outcome [14]
active: Potency [2] 1 µM | Potency [8] 3.16 µM | Potency [10] 2.51 µM | Potency [11] 31.6 µM

COc1ccc(CNc2ccnc(-c3ccoc3)n2)c(OC)c1
inactive: Potency [1] > 11.4 µM | activity change, negative = inhibition [3] 8.22% | activity, negative = inhibition [4] 10.4% | Potency [5] > 46 µM | Potency [6] > 46 µM | Potency [7] | activation [18] 16.3% | Potency [11] | Potency [12] | Potency [13] | outcome [14]
